Screening results: PubChem, several laboratories
FadD28 binding: M. tuberculosis FadD28 bisubstrate binding inhibition; FadD28 bisubstrate probe binding, fluorescence polarization; inhibition, % at 12.5 µM; 360,000 tested, 0.22% active; in the data active means inhibition above about 8.5%, passing the limit was not always enough
Mtb hypoxia rep: reduces hypoxia-regulated biosensor signal in M. tuberculosis; 300,000 tested, 0.1% active; fluorescence inhibition, % (concentration not given with the values); M. tuberculosis hypoxia-regulated fluorescent reporter, fluorescence; AID 1159583; in the data active means fluorescence inhibition mostly above about 23%, no sharp cut-off; inactive means mostly below about 17%
Mtb FBA inh: Mtb fructose-bisphosphate aldolase inhibition; purified M. tuberculosis FBA, fluorescence read-out; inhibition, % at 1 µM; 360,000 tested, 2.3% active; AID 588726; in the data active means inhibition above about 27%;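 further: 0% = vehicle and 100% = reference inhibitor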
Rv3671c protease: Rv3671c (M. tuberculosis) protease inhibition; 320,000 tested, 0.048% active; inhibition, % at 5.96 µM; in the data active means inhibition above about 38%;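 further: extracellular domain of Rv3671c used as enzyme; 0% = enzyme with DMSO and 100% = no enzyme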
Mtb UGM inh: blocks M. tuberculosis UGM enzyme; inhibition, % at 10 µM; P9WIQ1; AID 504406; purified UGM, fluorescence polarization probe displacement; 320,000 tested, 0.06% active; in the data active means inhibition above about 10%, passing the limit was not always enough
Target sequence (P9WIQ1 whole entry, looked up): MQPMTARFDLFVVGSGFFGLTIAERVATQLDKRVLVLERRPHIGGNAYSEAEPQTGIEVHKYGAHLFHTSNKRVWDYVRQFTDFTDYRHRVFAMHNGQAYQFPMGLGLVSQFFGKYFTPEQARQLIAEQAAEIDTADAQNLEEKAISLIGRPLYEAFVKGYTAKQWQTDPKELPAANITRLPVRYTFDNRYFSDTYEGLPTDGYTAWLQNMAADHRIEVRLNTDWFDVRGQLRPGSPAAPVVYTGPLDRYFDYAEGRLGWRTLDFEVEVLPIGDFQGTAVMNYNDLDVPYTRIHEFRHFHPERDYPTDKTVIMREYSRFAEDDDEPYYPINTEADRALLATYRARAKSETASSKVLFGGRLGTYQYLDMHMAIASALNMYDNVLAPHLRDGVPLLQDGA
GDH-TPI counter: counter-screen for M. tuberculosis FBA inhibitors: GDH-TPI coupled enzymes. GDH-TPI coupled enzyme counterscreen, NADH absorbance. inhibition, % at 4.8 µM. 360,000 tested, 1.2% active. AID 588335; in the data active means inhibition above about 30%;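 further: 0% = DMSO wells and 100% = wells lacking the enzyme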
Starred values were filed as active, the others as inactive. The list is not random: actives were taken first. Their share in the collection is about 3.5%.

Results for COc1cc(C(=O)N/N=C/c2ccsc2C)cc(OC)c1OC ?
FadD28 binding: 1; Mtb FBA inh: -1; Rv3671c protease: 5; Mtb UGM inh: -1; GDH-TPI counter: 37*

Results for CCOC(=O)C1C2COc3ccc(OC)cc3C2N2C(=O)CN(Cc3ccco3)C(=O)[C@@]12C (stereo not given in full) ?
Mtb hypoxia rep: 8

Results for CCOC(=O)c1c(NS(=O)(=O)Cc2ccccc2)sc2c1CCCC2 ?
FadD28 binding: 2; Mtb hypoxia rep: -4; Mtb FBA inh: 3; Rv3671c protease: -5; Mtb UGM inh: 3; GDH-TPI counter: 1

Results for CC(/C=C1\SC(=O)N(CC(=O)Nc2ccc(O)cc2)C1=O)=C\c1ccccc1 ?
FadD28 binding: -1; Mtb FBA inh: -1; Rv3671c protease: -15; Mtb UGM inh: 1; GDH-TPI counter: 18

What do the screens show for `NC(=O)c1cc2ccc(O)cc2oc1=Nc1ccccc1`?
FadD28 binding: 0; Mtb FBA inh: active; GDH-TPI counter: 16

How did CCN(C(=O)COC(=O)c1ccc(O)cc1O)c1c(N)n(Cc2ccccc2)c(=O)[nH]c1=O do in these assays?
Mtb hypoxia rep: 2; Mtb FBA inh: 2; Rv3671c protease: -7; Mtb UGM inh: 10*; GDH-TPI counter: 1

What do the screens show for `COc1ccccc1-c1coc2c(CN3CCCCC3C)c(O)ccc2c1=O` (stereo not given)?
FadD28 binding: -6; Mtb hypoxia rep: 17; Mtb FBA inh: 135*; Rv3671c protease: -2; Mtb UGM inh: 0; GDH-TPI counter: 30

Results for CC(=NNC(=S)NCc1ccccc1)c1cccs1 ?
Mtb hypoxia rep: 6

What do the screens show for `COc1ccc([N+](=O)[O-])cc1C=NNC(=O)c1nonc1N`?
Mtb hypoxia rep: 2

How did O=C(NCCN1C(=O)S/C(=C\c2ccc(F)cc2)C1=O)c1cccc(S(=O)(=O)N2CCOCC2)c1 do in these assays?
FadD28 binding: -1; Mtb hypoxia rep: 10; Mtb FBA inh: -3; Rv3671c protease: -20; Mtb UGM inh: -3; GDH-TPI counter: 36*

What do the screens show for `COc1ccc(-c2cc(C(=O)N3CC(C)CC(C)C3)c3ccccc3n2)cc1` (stereo not given)?
FadD28 binding: -1; Mtb hypoxia rep: 2; Mtb FBA inh: 50*; Rv3671c protease: -16; Mtb UGM inh: 0; GDH-TPI counter: 13

What do the screens show for `CN(C)c1ccc(C=NNC(=O)C2COc3ccccc3O2)o1` (stereo not given)?
Mtb hypoxia rep: -5

What do the screens show for `C#CCOCCOCCOCCNc1nc(N2CCN(C(=O)C(Cc3ccc(O)cc3)n3cc(CCO)nn3)CC2)nc(N2CCN(C(=O)C(C(C)O)n3cc(CCCCN)nn3)CC2)n1` (stereo not given)?
Mtb hypoxia rep: 15

Results for Cc1cc(C)[n+](-c2ccc(C(C)C)cc2)c2[nH]c(=O)[nH]c(=O)c12 ?
FadD28 binding: -4; Mtb hypoxia rep: -4; Mtb FBA inh: active; Rv3671c protease: -16; Mtb UGM inh: -1; GDH-TPI counter: 11

How did CC1CN(C(C)CO)C(=O)c2cccc(NC(=O)Cc3ccccc3)c2OC1CN(C)S(=O)(=O)c1cccs1 (stereo not given) do in these assays?
Mtb hypoxia rep: 18

Results for O=[N+]([O-])c1ccc(N=NNc2ccccc2)cc1 ?
FadD28 binding: -3; Mtb hypoxia rep: 10; Mtb FBA inh: 78*; Rv3671c protease: -7; Mtb UGM inh: 3; GDH-TPI counter: 11

How did COc1ccc(-c2sc3cc(OC)c(OC)cc3c2C#CCCO)cc1 do in these assays?
FadD28 binding: 0; Mtb hypoxia rep: 11; Mtb FBA inh: 24; Rv3671c protease: 9; Mtb UGM inh: -1; GDH-TPI counter: 26

Results for CN(C)c1ccc(C2N3CC4(C)CN2CC(C)(C3)C4O)cc1 (stereo not given) ?
FadD28 binding: -3; Mtb hypoxia rep: -5; Mtb FBA inh: 4; Rv3671c protease: 0; Mtb UGM inh: 4; GDH-TPI counter: 42*

Results for CCOc1cccc(-c2c(C(=O)N/N=C/c3sccc3C)nnn2-c2nonc2N)c1 ?
FadD28 binding: -21; Mtb FBA inh: -1; Rv3671c protease: -5; Mtb UGM inh: 0; GDH-TPI counter: 32*

Results for Cc1ccc(/C=N/NC(=O)c2ccc3ccccc3c2)s1 ?
FadD28 binding: -2; Mtb FBA inh: -1; Rv3671c protease: 8; Mtb UGM inh: 2; GDH-TPI counter: 32*

How did COc1ccccc1NS(=O)(=O)c1cccc(NC(=O)Nc2ccc(Cl)cc2)c1 do in these assays?
FadD28 binding: 31*; Mtb hypoxia rep: 13; Mtb FBA inh: -2; Rv3671c protease: -335; Mtb UGM inh: 1; GDH-TPI counter: 9

What do the screens show for `O=c1sc(/C=N/Nc2ccccc2)c(Cl)n1Cc1ccccc1`?
FadD28 binding: -2; Mtb FBA inh: -1; Rv3671c protease: -1; Mtb UGM inh: 4; GDH-TPI counter: 86*

How did COc1ccc(C2=CC(=O)CC(C)(C)C2)cc1OC do in these assays?
FadD28 binding: -2; Mtb hypoxia rep: 14; Mtb FBA inh: 5; Rv3671c protease: 5; Mtb UGM inh: -3; GDH-TPI counter: 35*

Results for COc1ccccc1/C=C/c1nc(C#N)c(N(C)C)o1 ?
FadD28 binding: -2; Mtb hypoxia rep: -4; Mtb FBA inh: active; Rv3671c protease: -3; Mtb UGM inh: 3; GDH-TPI counter: 9

What do the screens show for `O=C(CSc1nnc(SCc2ccc(Cl)cc2)s1)NN=Cc1c(Cl)cccc1Cl`?
Mtb hypoxia rep: -6

What do the screens show for `COCCNC(=O)/C(C#N)=C/c1cc(C)n(-c2ccc(C)cc2)c1C`?
FadD28 binding: 1; Mtb hypoxia rep: 13; Mtb FBA inh: 6; Rv3671c protease: 1; Mtb UGM inh: 1; GDH-TPI counter: 31*

Results for CN(C)CCCN1C(=O)C(=O)/C(=C(/O)c2ccncc2)C1c1cccnc1 (stereo not given) ?
FadD28 binding: -3; Mtb hypoxia rep: 5; Mtb FBA inh: -1; GDH-TPI counter: 10

How did COc1ccc(-c2cnnc(N/N=C/c3ccc(O)c(OC)c3)n2)cc1 do in these assays?
FadD28 binding: -2; Mtb FBA inh: -1; Rv3671c protease: -3; Mtb UGM inh: -2; GDH-TPI counter: 55*

Results for CCOC(=O)c1cc2c(=O)[nH]ccc2nc1C ?
FadD28 binding: -4; Mtb hypoxia rep: 18; Mtb FBA inh: 120*; Rv3671c protease: 2; Mtb UGM inh: 0; GDH-TPI counter: 7
